Assay results published in PubChem BioAssay AID2057 (The Scripps Research Institute Molecular Screening Center, 2009).
Out of some 320,000 compounds screened, about 2,100 (0.66%) were called active.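 The calls were made as follows: active = inhibition above the mean inhibition of all tested compounds plus 3 SD, set per campaign (cut at about 40% in these data); inactive = the rest.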 Shown is part of a subset that was picked to be rich in actives.

Biological target: Induced myeloid leukemia cell differentiation protein Mcl-1 (Homo sapiens) (UniProt Q07820)
Assay: MCL1-BIM peptide interaction disruptors – biochemical, fluorescence polarization, primary screen (AID 2057);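 also: 0% = DMSO wells and 100% = unlabeled Bim-BH3 peptide control; higher means more loss of mP so more displacement of Bim peptide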
Conditions: GST-MCL1 / FITC-Bim-BH3 fluorescence polarization; at 10.9 µM; stronger effect = higher value

Sequence of Induced myeloid leukemia cell differentiation protein Mcl-1 (Homo sapiens) (Q07820 whole entry, looked up): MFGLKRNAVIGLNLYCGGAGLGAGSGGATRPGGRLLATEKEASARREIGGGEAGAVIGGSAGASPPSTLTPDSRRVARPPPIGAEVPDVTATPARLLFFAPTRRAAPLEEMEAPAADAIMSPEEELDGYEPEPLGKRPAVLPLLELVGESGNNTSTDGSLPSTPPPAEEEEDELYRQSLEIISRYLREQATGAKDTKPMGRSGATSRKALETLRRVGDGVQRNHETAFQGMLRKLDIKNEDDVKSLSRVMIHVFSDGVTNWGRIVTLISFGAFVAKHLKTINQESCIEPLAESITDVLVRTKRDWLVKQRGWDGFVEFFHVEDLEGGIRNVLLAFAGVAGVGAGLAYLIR

inhibition, active:
O=C1c2ccccc2-c2ncnc3c(N4CCOCC4)cc(N4CCOCC4)c1c23 48.8%
Cc1coc2c(O)cc3c(c12)OC1(N2CCCCC2)C(=O)NCCCC31 (stereo unspecified) 48.6%
Cc1cc(C)c(/C=C2\C(=O)Nc3ccccc32)[nH]1 180%
CCN1CC=C2C(C#N)=C(N)C(C#N)(C#N)[C@H](c3ccoc3)[C@H]2C1 171%
CCCn1c(O)c(CN2CCCC(C)C2)c(C)c(C#N)c1=O (stereo unspecified) 57.2%
COc1ccc(Cl)cc1NC(=O)CCS(=O)(=O)c1ccc(Br)cc1 42.9%
O=C(COC(=O)Cn1cnc2ccccc21)Nc1cccc2c1C(=O)c1ccccc1C2=O 155%
CCOC(=O)c1cc2n(c1N)-c1ccccc1C2=O 153%
Cc1cccn2c(=O)c3cc(C#N)c(=NC(=O)c4cccnc4)n(CC4CCCO4)c3nc12 (stereo unspecified) 44.1%
NS(=O)(=O)c1ccc(N=Nc2c(O)[nH]c3ccc(Br)cc23)cc1 44.2%
Cc1ccc2nc(COc3ccc(N(C)S(=O)(=O)c4ccccc4)cc3)cc(=O)n2c1 42%
CCCN1CC=C2C(C#N)=C(N)C(C#N)(C#N)C(c3cc(OC)ccc3OC)C2C1 (stereo unspecified) 68.3%
COCCN(CCOC)c1nc(N)c2c(N)nc3c(c2c1C#N)CC(=O)N3Cc1ccc(Cl)cc1 56.7%

inhibition, inactive:
CCOC(=O)C(CC)/C(C)=N\NC(=O)c1cccc(C)c1 (stereo unspecified) -4.82%
CCOc1ccc(NC(=O)COc2ccc(C(=O)NC3CCCc4ccccc43)cc2OC)cc1 (stereo unspecified) -23.3%
COc1ccc(S(=O)(=O)N2CCCCC2)cc1NC(=O)c1cc([N+](=O)[O-])ccc1N1CCOCC1 3.68%
O=C(CCc1c[nH]c2ccccc12)NCCOc1ccccc1 0.99%
COC(=O)[C@H](Cc1ccccc1)NC(=O)Nc1ccc(OC)cc1 2.03%
O=C(NCCc1ccccc1)C1CCN(S(=O)(=O)c2ccc(Br)s2)CC1 -0.6%
COc1ccccc1-c1oc2ccccc2c1C#CCCCCO -3.18%
COC(=O)C1=C(C)Nc2ncnn2C1c1ccco1 (stereo unspecified) 9.97%
CC1(C)CC(=O)C2=C(C1)NCN(CCCN1CCOCC1)C2 -0.98%
O=C(Nn1c(-c2ccc(Cl)cc2)nc2ccccc2c1=O)c1cccnc1Cl 5.2%
Oc1ccc(-c2onc3ccc(Cl)cc23)cc1 -2.01%
CCCC1NC(=O)NC(C)=C1C(=O)OCC (stereo unspecified) -0.76%
COC(=O)/C=C\C(=O)Nc1cccc([N+](=O)[O-])c1 2.27%
CS(=O)(=O)N(CC(=O)N1CCN(c2ccc(F)cc2)CC1)C1CCCCC1 -4.24%
O=C(N/N=C/c1cc(Cl)cc([N+](=O)[O-])c1O)C(O)(c1ccccc1)c1ccccc1 9.22%
O=C(NCCSCc1ccccc1)c1ccc(Cl)c(S(=O)(=O)N2CCOCC2)c1 1.14%
COc1cc2c(cc1OC)C(=O)NCC(C)(C)O2 5.06%
O=c1[nH]c(N2CCOCC2)nc2ccccc12 2.38%
Cc1cccc(OCC(=O)NCC(=O)N/N=C/c2ccc(N(C)C)cc2)c1 5.85%
CCCSC(=S)NC1CCS(=O)(=O)C1 (stereo unspecified) 2.09%
CC(=O)c1ccc(-c2ccc(Cn3c(C)nc4cc(N)c(C)nc43)cc2)cc1 8.3%
COC(=O)c1ccc(SCc2ccccc2)nc1 11.2%
O=C1Nc2ccccc2/C1=C/c1ccnc2ccccc12 4.28%
O=C(NCc1cccnc1)C12CC3CC(CC(C3)C1)C2 3.8%
O=C(Cn1cnc2ccccc21)Nc1ccccc1-c1ccccc1 6.02%
O=C(NN1C(=O)C2C(C1=O)C1C=CC2C12CC2)c1ccccc1Cl (stereo unspecified) 1.2%
CC1(NC(=O)CCS(=O)(=O)c2ccc(Cl)cc2)CCS(=O)(=O)C1 (stereo unspecified) -1.26%
COc1ccc(NC(=O)C2=CC(c3ccc(OC)c(OC)c3)=NS(=O)(=O)N2C)cc1 -1.75%
O=C(C1=C(O)C(=O)N(Cc2ccccc2)C1c1ccco1)c1ccco1 (stereo unspecified) 4.91%
COc1ccc(N(CC(=O)NC2CCCCC2)S(=O)(=O)c2c(C)[nH]c(=O)[nH]c2=O)cc1 5.18%
CCOC(=O)c1c(N)sc(C(C)=O)c1C 12.2%
CC(C)CCN1CCN(Cc2cn[nH]c2C2CCCCC2)CC1CCO (stereo unspecified) -6.25%
Cc1ccc2nnn(Cc3cccc(C(C)(C)C)c3O)c2c1 -0.36%
Cc1nc(-c2ccc(F)cc2)c(CC(=O)N2CCN(S(=O)(=O)c3ccc(F)cc3)CC2)s1 -0.35%
COC(=O)CCCC1=CC2=CC(=O)C(C)(OC(=O)c3cccs3)C(=O)C2=CN1CC1CC1 (stereo unspecified) 17.1%
COC(=O)CCCC1=CC2=CC(=O)C(C)(OC(=O)c3cccs3)C(=O)C2=CN1CC(C)C (stereo unspecified) 14.8%
COC(=O)N/N=C/c1c[n+]([O-])c2ccccc2[n+]1[O-] 5.75%
O=C(c1cccnc1)N(c1cc2sc(=O)oc2c2ccccc12)S(=O)(=O)c1ccccc1 23.9%
CCCn1c(C(C)Nc2nc(-c3ccc(C)cc3)cs2)nc2cc(Cl)c(N3CCCCC3)cc21 (stereo unspecified) 5.75%
CN(C(=O)COC(=O)c1nc(Cl)ccc1Cl)C1CCS(=O)(=O)C1 (stereo unspecified) -0.55%
CC(C)(C)NC(=O)COC(=O)c1cc(Br)ccc1Cl -2.96%
O=C(NC1CCCCC1)N1CCc2[nH]c3ccccc3c2C1 7.44%
CC1(C)Cc2c(C#N)c(SCc3nc4ccccc4[nH]3)nc(N3CCOCC3)c2CO1 3.45%
COc1ccc(-c2nc(CS(=O)CC(=O)NCc3ccccc3)c(C)o2)cc1OC (stereo unspecified) 9.71%
CCOC(=O)c1ccc(NC(=O)Cn2cnc3cc(C)c(C)cc32)cc1 5.35%
Cc1ccc(S(=O)(=O)N[C@@H](Cc2ccccc2)C(=O)N2CCC(C(=O)N[C@H](C(=O)O)C(C)O)CC2)cc1 (stereo partly specified) -6.49%
O=C(O)c1cc(Cl)c(Cl)cc1C(=O)Nc1cccc2ncccc12 -1.24%
Cc1nc2cc(NC(=O)NCc3ccccc3)ccc2o1 -6.46%
